Experimental data from PubChem BioAssay (Tox21).
Values joined by “and” are separate entries in the source; they are usually repeats but may differ in a detail not shown here. Identical values can stand only once. Inconclusive results are not listed. Where a call stands in place of a potency, no number is given. More than one record can exist for a structure, and the calls need not agree. Active and inactive are the calls of the source. Unless noted, the call rests on the fitted dose curve.

How the values were obtained:
[1] = Nuclear factor erythroid 2-related factor 2/antioxidant responsive element (Nrf2/ARE) small molecule agonists: qHTS cell viability counter screen in human keratinocytes (AID 1919968; active means well fitted curve in the direction sought with a large enough effect in the repeat runs; an effect the other way counts as inactive or inconclusive; further: nearly all actives have a fitted effect of over 55% in size; further: potency means the concentration at half of the fitted maximal effect)
In short: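 Cells of the KeratinoSens line were plated at 1,500 per well and left for 5 h before compound transfer from DMSO stocks. After a 23 h incubation (37 C, 5% CO2), CellTiter-Fluor was added. Signal was taken as fluorescence intensity 1 h later.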

[2] = Nuclear factor erythroid 2-related factor 2/antioxidant responsive element (Nrf2/ARE) small molecule agonists: luciferase reporter gene qHTS assay in human keratinocytes (AID 1919969); further: nearly all actives have a fitted effect of over 35% in size; further: potency means the concentration at half of the fitted maximal effect
[3] = target: Gonadotropin-releasing hormone receptor (Homo sapiens) (UniProt P30968); test: Human gonadotropin-releasing hormone receptor (GnRHR) small molecule agonists, calcium flux assay in GnRHR-HEK293 cells (AID 1920063); further: nearly all actives have a fitted effect of over 35% in size
In short: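 Compounds dissolved in DMSO are pin-transferred onto dye-loaded GnRHR-HEK293 cells, which were seeded 18 h before at 37 C/5% CO2. Calcium signal is read as fluorescence intensity at 1 s intervals for 3 min.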

[4] = target: KiSS-1 receptor (Homo sapiens) (UniProt Q969F8); test: Human kisspeptin (KISS1R) small molecule agonists, calcium flux assay in KISS1R-HEK293 cells (AID 1920064; active means well fitted curve in the direction sought with a large enough effect in the repeat runs; an effect the other way counts as inactive or inconclusive)
In short: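 Cell line: HEK293, stable human KISS1R. Dye loading 1 h at 37 C after 18 h culture. Read: kinetic fluorescence, 480/540 nm, 3 min at 1 s intervals.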

[5] = G protein-coupled receptor (GPCR) small molecule agonists, calcium flux assay: HEK293 wild type cell line counter screen (AID 1920065)
In short: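 Tox21 10K compounds, 15 concentrations each in triplicate, pin-transferred in DMSO onto dye-loaded cells; kinetic read at 480/540 nm for 3 min, 1 s intervals.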

[6] = p53 small molecule agonists, cell-based qHTS assay with human liver microsomes: qHTS cell viability counter screen (AID 1963579); further: nearly all actives have a fitted effect of over 45% in size
In short: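 In this multiplexed counter screen, the reporter plates were subsequently treated with CellTiter-Glo so that cell viability, reflected by luminescence, could be recorded for p53RE-bla cells dosed 16 h with compounds under microsomal activation (HLM and NADPH).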

[7] = p53 small molecule agonists, cell-based qHTS assay with rat liver microsomes: qHTS cell viability counter screen (AID 1963580); further: nearly all actives have a fitted effect of over 45% in size; further: potency means the concentration at half of the fitted maximal effect
In short: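 After the beta-lactamase ratio was read, CellTiter-Glo was added to the same wells and luminescence measured at 30 min; cells had been treated 16 h at 37 C with compounds, rat liver microsomes and NADPH (0.5 mg/mL final each).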

[8] = p53 small molecule agonists, cell-based qHTS assay: qHTS cell viability counter screen (AID 1963581); further: nearly all actives have a fitted effect of over 45% in size
In short: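 ATP content measured by luminescence in HCT-116 p53RE-bla cells treated 16 h at 37 C, same wells as the reporter screen.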

[9] = target: 5-hydroxytryptamine receptor 2A (Homo sapiens) (UniProt P28223); test: 5-hydroxytryptamine receptor 2A (HTR2A) small molecule antagonists, cell-based qHTS assay (AID 1963586); further: nearly all actives have a fitted effect of over 45% in size
In short: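 CHO cells stably expressing human HTR2A were plated for 18 h at 37 C, then loaded with calcium dye for 1 h. Compounds were preincubated 5 min at room temperature before DOI (4 nM solution) was added. Kinetic fluorescence was read for 3 min.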

[10] = target: 5-hydroxytryptamine receptor 2A (Homo sapiens) (UniProt P28223); test: 5-hydroxytryptamine receptor 2A (HTR2A) small molecule agonists, cell-based qHTS assay (AID 1963587); further: nearly all actives have a fitted effect of over 30% in size
In short: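 CHO cells stably expressing human HTR2A, plated 18 h, loaded with calcium dye 1 h at 37 C. Agonist mode: compounds added and intracellular calcium fluorescence recorded kinetically for 2 min at 1 sec intervals.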

[11] = target: Muscarinic acetylcholine receptor M1 (Homo sapiens) (UniProt P11229); test: Cholinergic receptor muscarinic 1 (CHRM1) small molecule antagonists, cell-based qHTS assay (AID 1963588); further: nearly all actives have a fitted effect of over 40% in size
In short: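 Compounds were tested at 15 concentrations in three independent runs. Dye-loaded CHRM1-CHO cells were exposed 5 min at room temperature before stimulation by acetylcholine added at 50nM. Intracellular calcium was read kinetically on FDSS for 3 min.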

[12] = target: Muscarinic acetylcholine receptor M1 (Homo sapiens) (UniProt P11229); test: Cholinergic receptor muscarinic 1 (CHRM1) small molecule agonists, cell-based qHTS assay (AID 1963589); further: nearly all actives have a fitted effect of over 35% in size
In short: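 Homogeneous fluorescence calcium flux, agonist mode. Human M1-expressing CHO cells; compound dosed at 15 concentrations, three independent runs; signal sampled every 1 sec.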

[13] = cAMP Responsive Elements (CRE) small molecule agonists, cell-based qHTS assay (AID 1963590)
In short: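 HEK 293T cells stably bearing CRE-bla were plated at 2,000 cells per well and rested 18 h. Compounds, positive controls or DMSO were added for 3 h at 37 C. LiveBLAzer B/G substrate was then loaded for 2 h at room temperature.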

[14] = cAMP Responsive Elements (CRE) small molecule antagonists, cell-based qHTS assay (AID 1963591; active means well fitted inhibition curve with a large enough effect in the signal ratio in the repeat runs, not every such curve was filed as active; the % refers to the signal ratio)
In short: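 First, CRE-bla HEK293T cells settled 18 h at 37 C. Next, compound and 0.25 uM final NKH477 were applied for 3 h. Last, LiveBLAzer B/G substrate was loaded for 2 h at room temperature.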

[15] = target: Beta-2 adrenergic receptor (Homo sapiens) (UniProt P07550); test: Adrenergic beta2 receptor (ADRB2) small molecule antagonists, cell-based qHTS assay (AID 1963592); further: series mostly up to about 92 µM; nearly all actives have a fitted effect of over 50% in size
In short: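 Assay format: CHO-ADRB2 cells, 18-20hr seeding at 37C/5% CO2, then compound plus 1nM isoproterenol agonist mix for 0.5hr RT. Homogeneous time-resolved fluorescence cAMP detection after 1hr, expressed as 665/615 nm ratio.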

[16] = target: Beta-2 adrenergic receptor (Homo sapiens) (UniProt P07550); test: Adrenergic beta2 receptor (ADRB2) small molecule agonists, cell-based qHTS assay (AID 1963593);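 further: CHO cells stably overexpressing human ADRB2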
In short: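 CHO cells stably over-expressing ADRB2 were plated overnight at 37C, then dosed with compounds plus a stimulation mix containing 100uM IBMX and 25uM Ro-20-1724 for 0.5hr at room temperature. cAMP was measured by HTRF competition, 1hr.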

[17] = target: D(2) dopamine receptor (Homo sapiens) (UniProt P14416); test: Dopamine D2 receptor (DRD2) small molecule agonists, cell-based qHTS assay (AID 1963594); further: nearly all actives have a fitted effect of over 35% in size
In short: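 HEK293 cells stably expressing human DRD2, pre-treated with PDE inhibitor Ro20-1724 (0.1 mM final) and compound 10 min at room temperature, then stimulated with NKH477 (200nM […]) for 30 min. cAMP read by HTRF (665/620 nm).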

[18] = target: D(2) dopamine receptor (Homo sapiens) (UniProt P14416); test: Dopamine D2 receptor (DRD2) small molecule antagonists, cell-based qHTS assay (AID 1963595; active means well fitted inhibition curve with a large enough effect in the signal ratio in the repeat runs, with a control signal flat; the % refers to the signal ratio)
In short: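 In this cell-based antagonist screen, compounds act for 10 min at room temperature before a 30 min challenge with 12 nM quinpirole and 200 nM NKH477. cAMP is quantified by HTRF competition in DRD2-HEK293 cells containing 0.1 mM Ro20-1724.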

[19] = p53 small molecule agonists, cell-based qHTS assay with rat liver microsomes (AID 1963578)
In short: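 With rat liver microsomes and NADPH present (0.5 mg/mL final each), p53RE-bla cells are treated with compound for 16 h at 37 C. LiveBLAzer detection mixture is then applied for 2 h at room temperature in the dark.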

[20] = p53 small molecule agonists, cell-based qHTS assay (AID 1963582; active means well fitted activation curve with a large enough effect in the signal ratio in the repeat runs, not every such curve was filed as active; the % refers to the signal ratio)
In short: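 16 h compound exposure (37 C) of p53 response element–bla cells, preceded by 5 h recovery at 37 C/5% CO2; read-out via LiveBLAzer B/G FRET substrate, 2 h RT, fluorescence intensity.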

Sequence of D(2) dopamine receptor (Homo sapiens) (P14416 whole entry, looked up): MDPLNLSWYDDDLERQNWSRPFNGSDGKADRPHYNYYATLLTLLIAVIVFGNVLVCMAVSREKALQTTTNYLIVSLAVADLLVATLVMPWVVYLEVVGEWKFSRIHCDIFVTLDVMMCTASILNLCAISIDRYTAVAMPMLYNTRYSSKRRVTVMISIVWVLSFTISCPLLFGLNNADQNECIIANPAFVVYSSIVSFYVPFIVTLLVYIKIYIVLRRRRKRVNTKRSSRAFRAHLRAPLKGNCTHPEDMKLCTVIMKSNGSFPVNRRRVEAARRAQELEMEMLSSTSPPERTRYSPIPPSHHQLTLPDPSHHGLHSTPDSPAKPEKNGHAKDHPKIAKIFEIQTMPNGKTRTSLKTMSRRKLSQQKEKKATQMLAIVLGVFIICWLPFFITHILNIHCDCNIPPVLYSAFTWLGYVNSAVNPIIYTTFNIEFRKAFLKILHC
Sequence of 5-hydroxytryptamine receptor 2A (Homo sapiens) (P28223 whole entry, looked up): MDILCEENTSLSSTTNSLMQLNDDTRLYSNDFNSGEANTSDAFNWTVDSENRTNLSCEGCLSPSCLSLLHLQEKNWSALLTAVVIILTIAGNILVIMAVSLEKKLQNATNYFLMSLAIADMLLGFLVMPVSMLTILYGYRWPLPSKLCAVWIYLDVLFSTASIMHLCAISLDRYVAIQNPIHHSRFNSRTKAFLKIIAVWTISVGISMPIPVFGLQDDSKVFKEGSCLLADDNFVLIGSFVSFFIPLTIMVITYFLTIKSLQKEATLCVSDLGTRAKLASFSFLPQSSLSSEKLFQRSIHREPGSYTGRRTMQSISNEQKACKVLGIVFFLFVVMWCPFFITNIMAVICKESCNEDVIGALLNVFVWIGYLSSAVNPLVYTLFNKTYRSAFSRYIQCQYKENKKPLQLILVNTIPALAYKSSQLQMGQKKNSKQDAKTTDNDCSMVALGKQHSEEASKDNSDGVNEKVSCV
Sequence of KiSS-1 receptor (Homo sapiens) (Q969F8 whole entry, looked up): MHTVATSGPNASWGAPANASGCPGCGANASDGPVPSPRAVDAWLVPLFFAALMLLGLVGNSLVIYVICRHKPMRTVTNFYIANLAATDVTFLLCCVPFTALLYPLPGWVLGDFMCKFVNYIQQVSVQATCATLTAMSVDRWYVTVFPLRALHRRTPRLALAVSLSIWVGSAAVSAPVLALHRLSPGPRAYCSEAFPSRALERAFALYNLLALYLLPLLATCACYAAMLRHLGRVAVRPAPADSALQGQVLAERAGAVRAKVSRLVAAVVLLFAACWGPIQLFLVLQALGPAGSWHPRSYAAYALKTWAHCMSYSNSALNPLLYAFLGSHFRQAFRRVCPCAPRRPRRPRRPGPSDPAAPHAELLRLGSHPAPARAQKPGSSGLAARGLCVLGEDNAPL
Sequence of Beta-2 adrenergic receptor (Homo sapiens) (P07550 whole entry, looked up): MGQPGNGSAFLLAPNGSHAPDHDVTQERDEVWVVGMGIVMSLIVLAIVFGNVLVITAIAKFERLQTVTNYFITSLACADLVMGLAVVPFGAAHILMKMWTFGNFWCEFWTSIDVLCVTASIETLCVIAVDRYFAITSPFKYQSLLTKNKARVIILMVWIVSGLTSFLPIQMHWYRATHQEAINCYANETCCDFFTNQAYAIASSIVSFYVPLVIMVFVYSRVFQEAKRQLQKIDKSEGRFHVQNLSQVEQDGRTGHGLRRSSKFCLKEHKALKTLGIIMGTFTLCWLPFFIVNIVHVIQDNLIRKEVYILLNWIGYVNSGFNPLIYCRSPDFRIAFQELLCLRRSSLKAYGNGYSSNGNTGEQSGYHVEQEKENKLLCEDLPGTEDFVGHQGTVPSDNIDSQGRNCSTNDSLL
Sequence of Muscarinic acetylcholine receptor M1 (Homo sapiens) (P11229 whole entry, looked up): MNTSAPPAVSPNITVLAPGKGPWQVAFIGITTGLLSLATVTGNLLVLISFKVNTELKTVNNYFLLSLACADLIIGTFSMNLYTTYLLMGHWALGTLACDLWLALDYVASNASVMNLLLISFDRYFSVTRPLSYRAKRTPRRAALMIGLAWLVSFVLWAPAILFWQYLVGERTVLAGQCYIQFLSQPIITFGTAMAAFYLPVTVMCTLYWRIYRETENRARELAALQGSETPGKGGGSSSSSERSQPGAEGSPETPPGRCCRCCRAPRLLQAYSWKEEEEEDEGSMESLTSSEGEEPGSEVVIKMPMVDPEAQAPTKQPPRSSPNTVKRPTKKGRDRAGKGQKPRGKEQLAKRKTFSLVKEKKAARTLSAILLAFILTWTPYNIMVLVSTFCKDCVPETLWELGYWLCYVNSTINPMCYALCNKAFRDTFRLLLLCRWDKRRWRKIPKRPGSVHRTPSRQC
Sequence of Gonadotropin-releasing hormone receptor (Homo sapiens) (P30968 whole entry, looked up): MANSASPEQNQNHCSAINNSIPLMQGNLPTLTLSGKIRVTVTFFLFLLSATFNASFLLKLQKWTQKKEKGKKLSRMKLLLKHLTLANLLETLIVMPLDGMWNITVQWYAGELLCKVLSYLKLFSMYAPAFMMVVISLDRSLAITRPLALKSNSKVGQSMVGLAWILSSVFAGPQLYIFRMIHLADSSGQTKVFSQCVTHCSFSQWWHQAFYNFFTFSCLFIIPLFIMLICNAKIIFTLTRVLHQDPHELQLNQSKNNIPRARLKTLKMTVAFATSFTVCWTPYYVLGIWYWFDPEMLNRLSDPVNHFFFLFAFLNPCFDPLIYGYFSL

Row | SMILES | Potency [1] | Potency [2] | Potency [3] | Potency [4] | Potency [5] | Potency [6] | Potency [7] | Potency [8] | Potency [9] | Potency [10] | Potency [11] | Potency [12] | Potency [13] | Potency [14] | Potency [15] | Potency [16] | Potency [17] | Potency [18] | Potency [19] | Potency [20]
1 | CCCCCCCCCCCCCCCCO | inactive | inactive | inactive | inactive | inactive | inactive | inactive | inactive | inactive | inactive | inactive | inactive | inactive | inactive | inactive | inactive | inactive | inactive |  | 
2 | Nc1c2c(nc3ccccc13)CCCC2 | 54.5 µM (active) and inactive | 48.6 µM (active) and inactive | inactive | inactive | inactive | inactive | inactive | inactive |  |  |  |  |  | inactive | inactive | inactive | inactive | inactive | inactive | inactive
3 | NC(N)=Nc1nc(CSCC/C(N)=N/S(N)(=O)=O)cs1 | inactive | inactive | inactive | inactive | inactive | inactive | inactive | inactive |  |  |  |  | inactive | inactive | inactive | inactive | inactive | inactive | inactive | 
4 | CCCCCC1=CCCC1=O | inactive | inactive | inactive | inactive | inactive | inactive | inactive | inactive | inactive | inactive | inactive | inactive | inactive | inactive | inactive | inactive | inactive | inactive |  | 
5 | O=C(OCc1ccccc1)c1ccccc1 | inactive | inactive | inactive | inactive | inactive | inactive | inactive | inactive | inactive | inactive | inactive | inactive | inactive | inactive | inactive | inactive | inactive | inactive |  | 
6 | NC(N)=O | inactive | inactive | inactive | inactive | inactive | inactive | inactive | inactive | inactive | inactive | inactive | inactive | inactive | inactive | inactive | inactive | inactive | inactive |  | 
7 | CCCNC(=O)NS(=O)(=O)c1ccc(Cl)cc1 | inactive | inactive | inactive | inactive | inactive | inactive | inactive | inactive |  |  |  |  | inactive | inactive | inactive | inactive | inactive | inactive | inactive | inactive
8 | O=c1[nH]c(=O)n([C@H]2C[C@H](O)[C@@H](CO)O2)cc1Br | inactive | inactive | inactive | inactive | inactive | inactive | inactive |  | inactive | inactive | inactive |  |  | inactive | inactive | inactive | inactive | inactive | inactive | 
9 | CCOC(=O)CC(=O)OCC | inactive | inactive | inactive | inactive | inactive | inactive |  | inactive | inactive | inactive | inactive | inactive | inactive | inactive |  | inactive | inactive |  | inactive | inactive
10 | O=c1c(-c2ccc(O)cc2)coc2cc(O)cc(O)c12 | inactive | inactive and 15 µM (active) | inactive | inactive | inactive | inactive | 16 µM (active) |  |  |  |  |  | inactive |  | inactive |  | inactive | inactive | inactive | inactive
11 | COc1ccc(NC(C)=O)cc1N | inactive | inactive | inactive | inactive | inactive | inactive | inactive | inactive | inactive | inactive | inactive | inactive | inactive | inactive | inactive |  | inactive |  |  | 
12 | C=CC(C)CCCC(C)(C)O (stereo not drawn) | inactive | inactive | inactive | inactive | inactive | inactive | inactive | inactive | inactive | inactive | inactive | inactive | inactive | inactive |  | inactive | inactive |  | inactive | 
13 | C#C[C@]1(O)CC[C@H]2[C@@H]3CCC4=CC(=O)CC[C@@H]4[C@H]3CC[C@@]21CC | inactive | inactive | inactive | inactive | inactive | inactive | inactive | inactive |  |  |  |  | inactive |  | inactive | inactive | inactive | inactive | inactive | inactive
14 | CCN(CC)C(=O)c1cccc(C)c1 | inactive | inactive | inactive | inactive | inactive | inactive | inactive | inactive | inactive | inactive | inactive | inactive | inactive | inactive | inactive | inactive | inactive | inactive |  | 
15 | CC(=O)OC/C=C(C)/C=C/C=C(C)/C=C/C1=C(C)CCCC1(C)C | inactive | 66.9 µM (active) and 54.5 µM (active) and 29.8 µM (active) | inactive | inactive | inactive | inactive | inactive | inactive | inactive | inactive | inactive | inactive |  | inactive | inactive | inactive | inactive | inactive | inactive | 
